# Experimental data published in ChEMBL document CHEMBL1157539, “Thousands of chemical starting points for antimalarial lead identification” (Nature, 2010).
# Tests used:
# Format in all cases: functional
# Plasmodium falciparum [1] = test: GSK_TCMDC: Inhibition of Plasmodium falciparum 3D7 in whole red blood cells, using parasite LDH activity as an index of growth. Test compounds present at 2uM
# Plasmodium falciparum [2] = test: GSK_TCMDC: Inhibition of Plasmodium falciparum Dd2 in whole red blood cells, using parasite LDH activity as an index of growth. Test compounds present at 2uM
# HepG2 = test: GSK_TCMDC: Percent inhibition of human HepG2 cell line. Test compounds present at 10uM.
Compound,Inhibition (Plasmodium falciparum [1]),Inhibition (Plasmodium falciparum [2]),Inhibition (HepG2)
COc1ccc(CNC2Cc3ccccc3C2)cc1-c1ccc(S(=O)(=O)NCc2cccnc2)s1.O=C(O)C(F)(F)F,91%,18%,49%
O=c1[nH]c2c(cc1CNC1CCCCC1)c(-c1cccc(F)c1)nn2-c1ccccc1,95%,89%,6%
CCN(C(=O)NC)C1c2cc(C#N)ccc2OC(C)(C)C1O (stereo not given),96%,2%,3%
CCC1CN2CCc3c([nH]c4ccccc34)C2CC1CC1NCCc2cc(OC)c(OC)cc21.Cl (stereo not given),100%,83%,26%
CN1CCC(Oc2ccc(Nc3nccc(NCC(O)c4ccccc4)n3)cc2Cl)CC1 (stereo not given),100%,99%,46%
Cc1[nH]cc(Br)c(=O)c1-c1ccc(Oc2ccccc2)cc1,97%,96%,0%
CN(C)CCOc1cc(NC(=O)Nc2ccc(-c3ccncc3)c3ccccc23)ccc1I,97%,46%,35%
Cc1cccn2c(=O)c3cc(C(=O)NC(C)c4ccccc4)c(=N)n(CCc4ccccc4)c3nc12 (stereo not given),100%,82%,5%
CC(C)(C)c1ccc(NC(=O)c2ccc(CN3CCCN(Cc4cccc(Cl)c4)CC3)cc2)cc1.O=C(O)C(F)(F)F,96%,7%,43%
Cc1ccc(-c2cc3nc4c(c(NCCCn5ccnc5)n3n2)CCC4)cc1,94%,21%,22%
COc1ccc(Nc2ncc(OC)c(Nc3ccccc3C(N)=O)n2)cc1N1CCN(C)CC1.O=CO,100%,96%,63%
Cc1cccc(-c2ccc(CNC3CCN(CC4Cn5c(=O)ccc6ccc(F)c4c65)CC3)cn2)c1.O=C(O)C(F)(F)F (stereo not given),90%,2%,0%
COc1ccc2nc3cc(Cl)ccc3c(N)c2c1.Cl,100%,100%,100%
CCc1nnc2sc(-c3cccc(NC(=O)c4ccc(OC)c(Cl)c4)c3)nn12,92%,55%,3%
CCc1cn2c3c(cc(C(=O)N[C@@H](Cc4cccc(Cl)c4)[C@H](O)CNC4CC4)cc13)N(C)S(=O)(=O)CC2.O=CO,98%,98%,10%
Cc1noc(-c2ccc3c(c2)CCN(CCC2CCC(NC(=O)/C=C/c4cccc(Cl)c4)CC2)CC3)n1.Cl (stereo not given),86%,24%,37%
Cc1cccc2nc(-c3ccc(-c4ccc(NC(=O)Nc5ccc(Cl)cc5)cc4)cc3)[nH]c12,100%,100%,52%
O=C(Nc1ccc(C(F)(F)F)cc1)c1cccc(S(=O)(=O)NCC2CCCN(CC3CCCCC3)C2)c1.O=C(O)C(F)(F)F (stereo not given),97%,4%,27%
Cn1c(NC(=O)C2CCCN(C(=O)c3ccc(O)c(-c4ccc(Cl)c(Cl)c4)c3)C2)nc2ccccc21 (stereo not given),98%,99%,0%
CCc1nc2nc(C)cc(Nc3ccc(F)c(Cl)c3)n2n1,90%,77%,2%
Oc1cc(NC[C@@H]2CCC[C@@H]2NCc2ccc(Cl)c(Cl)c2)nc2ccccc12,100%,75%,9%
CC(C)(O)CC(C)(C)c1cc(Cl)ccc1O,96%,1%,5%
COc1cc(OC)cc(-c2nnc(Sc3ccc(C#N)c([N+](=O)[O-])c3)n2C)c1,95%,77%,1%
CCC(C)(C)C1CCc2[nH]c3ccccc3c(=O)c2C1 (stereo not given),97%,96%,16%
COc1ccc(CNCc2cccc(-c3ccc(-c4nc5cc(C(F)(F)F)ccc5[nH]4)cc3)c2)cc1.O=C(O)C(F)(F)F,100%,95%,23%
